31 sequences from paper PMC7819943, “Rice protein-binding microarrays: a tool to detect cis-acting elements near promoter regions in rice” can be followed below.

Over roughly 39,000 sequences, “fluorescence intensity (a.u.)” has its median near 4,300; the highest 2% begin near 39,000. The sample holds the highest values, similar sequences and a random draw of the others, so the mix is not that of the screen.

The assay addresses T1, OsSMF1 (Oryza sativa, UniProt Q6ZLB0 1-436).
T1 sequence: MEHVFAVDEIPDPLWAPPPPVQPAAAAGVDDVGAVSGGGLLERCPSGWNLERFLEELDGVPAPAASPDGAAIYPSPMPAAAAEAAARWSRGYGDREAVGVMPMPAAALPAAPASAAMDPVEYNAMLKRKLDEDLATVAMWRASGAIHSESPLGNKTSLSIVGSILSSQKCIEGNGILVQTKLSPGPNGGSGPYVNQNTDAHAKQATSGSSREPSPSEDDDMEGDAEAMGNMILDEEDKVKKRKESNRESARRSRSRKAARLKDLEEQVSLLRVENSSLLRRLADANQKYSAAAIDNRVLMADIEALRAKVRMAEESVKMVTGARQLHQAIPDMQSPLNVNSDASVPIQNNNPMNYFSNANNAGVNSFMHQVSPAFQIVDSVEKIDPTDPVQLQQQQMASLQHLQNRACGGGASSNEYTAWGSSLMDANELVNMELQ
The experiment in a line: protein-binding microarray (RPBM); PBS, 2% BSA, 51.3 ng/ul salmon testes DNA, 50 uM zinc acetate, 200 nM TF, 25 C, 1 h; high values mean tight binding. The conditions noted are these: protein: recombinant; tags: N-terminal polyhistidine and DsRed monomer fusion (pET32a); chain copies: 2; label: CyDye5-dUTP incorporated in the synthesized complementary strand; 3' TTTTT single-stranded linker to array surface; dsDNA, one strand shown. The method in brief: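 Binding signal is reported as fluorescence intensity per feature (arbitrary units) from an Axon 4000B scanner. Incubation used 200 nM of each Ni–NTA-purified, N-terminally polyhistidine- and DsRed-fused transcription factor from E. coli BL21-CodonPlus on a double-stranded custom Agilent array for 1 h at 25 °C, with 50 µM zinc acetate in the buffer, followed by washing.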
For the sequence “GTAACTAAAGATACAAAATTATTAGTGTAACCGGAGGCATCGGAGTCACCTAGTGCAG”, the binding signal is 34600 fluorescence intensity (a.u.). For “CCCCTACTATTTTCTAGGCTAGGAAGCGTGCGATCTTTTCCGGAGTCACCTAGTGCAG” the value was 3240 fluorescence intensity (a.u.); for “CCTCCGCCTTGTCCGCGTCCACGTCCACGGCCGCCGCCACCGGAGTCACCTAGTGCAG”, 6310 fluorescence intensity (a.u.); for “TCGCTGCCCTCCCGCCCGTTGGCCGAAGGGGAAGAAGGGGCGGAGTCACCTAGTGCAG”, 36900 fluorescence intensity (a.u.). For “CACTTTTATGACATTTTCAACCATACTATTTTCCTTAAAGCGGAGTCACCTAGTGCAG”, the binding signal was 39800 fluorescence intensity (a.u.).

For “CACCTGCAGCTGCCACGTCAGAGCCACGTCGGATTCCAACCGGAGTCACCTAGTGCAG”, the binding signal is 40800 fluorescence intensity (a.u.). For “TTTTCAATTGTACATTGAGTCATTGACAATGCACAATTTACGGAGTCACCTAGTGCAG” the value was 3680 fluorescence intensity (a.u.).

Turning to “TGATACATTACTCAAGGAAACAGTCACACAGTCTATCACGCGGAGTCACCTAGTGCAG”, the binding signal is 3200 fluorescence intensity (a.u.).

As for “TCAAGATCCAACAGCTTGTCTCGTGCTCGTCACAGCTTCTCGGAGTCACCTAGTGCAG”, the binding signal was 3230 fluorescence intensity (a.u.).

On to “TTCACATCGTTGCAATAAATAATTATACCACTACTTCATACGGAGTCACCTAGTGCAG”, for which the binding signal is 24800 fluorescence intensity (a.u.). Take “AACCTGCTGTCCACTACAACGTCACATTTCAACAAATCCACGGAGTCACCTAGTGCAG”: the binding signal is 34200 fluorescence intensity (a.u.). The same measure for “TACACACCATAATTGAAGTATTGAGTCACACATAATTGAACGGAGTCACCTAGTGCAG”: 3220 fluorescence intensity (a.u.); for “CCTTTTATCCGCTCTACGGACGCAGTCCACGTCAGCCGACCGGAGTCACCTAGTGCAG”: 39200 fluorescence intensity (a.u.); for “CGCAAACATTTTCGGAATATACGAATCCAGCGTTGCACTGCGGAGTCACCTAGTGCAG”: 3250 fluorescence intensity (a.u.). The same measure for “GTCCCTCCGCCGGCATCAGCTCAACGCCGCCGTCCTCCTCCGGAGTCACCTAGTGCAG”: 3370 fluorescence intensity (a.u.); for “CGTCGCCTCGCCTCGTCACGGCCGCCTCCGCCATCGCCTCCGGAGTCACCTAGTGCAG”: 6060 fluorescence intensity (a.u.); for “CTCCAGCAGCTGCTCGCTCGTCATCACCGCGATGCTGCCGCGGAGTCACCTAGTGCAG”: 3490 fluorescence intensity (a.u.). As for “CCGGGCTACCATCGCGGCGACGAAACGTGCATCATCATCCCGGAGTCACCTAGTGCAG”, the binding signal is 3850 fluorescence intensity (a.u.). The same measure for “ATATACATATACATATATATACACACACACGTATACATAGCGGAGTCACCTAGTGCAG”: 4840 fluorescence intensity (a.u.); for “AAATATAGAGATTTATTAACATAACAGCCTATCCACGTGGCGGAGTCACCTAGTGCAG”: 17200 fluorescence intensity (a.u.). Regarding “TTGGCGGTGATCGAGGTTAGACATCTCACCGTCAATCTTGCGGAGTCACCTAGTGCAG”, the binding signal was 3180 fluorescence intensity (a.u.). For “CCCTTGTCCATCCGCCAACGCCACGTCACCTCCTCCGCTACGGAGTCACCTAGTGCAG” the value was 52100 fluorescence intensity (a.u.); for “CTGTTGCCTACTCCCTCCTCAATCCTGCAGAAGTTTCTGACGGAGTCACCTAGTGCAG”, 3240 fluorescence intensity (a.u.); for “GTCACATCATCATGCATTAATAAAATGCCACGTCATCATCCGGAGTCACCTAGTGCAG”, 50000 fluorescence intensity (a.u.). Turning to “CTTCCACTGACATGACACCAAGAGACCACTTTCTTTAATTCGGAGTCACCTAGTGCAG”, the binding signal was 3250 fluorescence intensity (a.u.). For “TGCTGATGTTGCTGCTAAAATTGCACCATTGTTGTGTAACCGGAGTCACCTAGTGCAG” the value was 40700 fluorescence intensity (a.u.).

In the case of “ATAAGGGCCAGCATGTACGTGACAGTGCCATTCGGGCCCACGGAGTCACCTAGTGCAG”, the binding signal is 4850 fluorescence intensity (a.u.). The same measure for “GACGGCGCGGTCGACCCACCGTCTGCCACGTCAGCTTGCCCGGAGTCACCTAGTGCAG”: 50100 fluorescence intensity (a.u.); for “GATCACTGTACTGTACAGAGGCTAGCTCTAGCTAGGTAGCCGGAGTCACCTAGTGCAG”: 26000 fluorescence intensity (a.u.). On to “GATAGGCAAAGCTTCGAACTTTGGGCTGAAAACAAATTTTCGGAGTCACCTAGTGCAG”, for which the binding signal is 28400 fluorescence intensity (a.u.). The same measure for “ATTGATGTTACATGCCTCGCAAGCGATGACACGGCAAGCTCGGAGTCACCTAGTGCAG”: 5060 fluorescence intensity (a.u.).
